This note sets out measurements from article PMC12529666, “Dysregulation of AGO2-miRNA dynamics underlies the AGO2-associated Lessel–Kreienkamp syndrome”.

Holding throughout (experiment): RNA Bind-n-Seq (nitrocellulose filter binding and sequencing); miR-122 guide loaded in AGO2; 60 min incubation; 30 mM Tris pH 8.0, 100 mM potassium acetate, 2 mM magnesium acetate, 0.5 mM TCEP, 0.005% NP-40, 0.01 mg/ml yeast tRNA; 3 nM AGO2-miR-122, 100 nM RNA library; 60; high values mean tight binding
Conditions in all cases: protein: recombinant; tags: His6 (N-terminal, pFastBac HTA)

Test [1] concerns the target AGO2 L192P (Homo sapiens, UniProt Q9UKV8 1-859, L192P;S387D;S824A;S828D;S831D;S834A). The method, boiled down: (§1)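 Fold enrichment is each target's read fraction divided by its read fraction in the input library. Sf9 insect cells expressed His-tagged AGO2 from baculovirus; the protein was loaded with a synthetic guide RNA and purified by Ni-NTA and a biotinylated capture oligo. The bound RNA was extracted, reverse-transcribed, barcode-amplified and sequenced on Illumina.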

In test [2] the target is AGO2 A367P (Homo sapiens, UniProt Q9UKV8 1-859, A367P;S387D;S824A;S828D;S831D;S834A). The method, boiled down: as §1
AGO2 A367P, sequence (Q9UKV8 whole entry A367P/S387D/S824A/S828D/S831D/S834A): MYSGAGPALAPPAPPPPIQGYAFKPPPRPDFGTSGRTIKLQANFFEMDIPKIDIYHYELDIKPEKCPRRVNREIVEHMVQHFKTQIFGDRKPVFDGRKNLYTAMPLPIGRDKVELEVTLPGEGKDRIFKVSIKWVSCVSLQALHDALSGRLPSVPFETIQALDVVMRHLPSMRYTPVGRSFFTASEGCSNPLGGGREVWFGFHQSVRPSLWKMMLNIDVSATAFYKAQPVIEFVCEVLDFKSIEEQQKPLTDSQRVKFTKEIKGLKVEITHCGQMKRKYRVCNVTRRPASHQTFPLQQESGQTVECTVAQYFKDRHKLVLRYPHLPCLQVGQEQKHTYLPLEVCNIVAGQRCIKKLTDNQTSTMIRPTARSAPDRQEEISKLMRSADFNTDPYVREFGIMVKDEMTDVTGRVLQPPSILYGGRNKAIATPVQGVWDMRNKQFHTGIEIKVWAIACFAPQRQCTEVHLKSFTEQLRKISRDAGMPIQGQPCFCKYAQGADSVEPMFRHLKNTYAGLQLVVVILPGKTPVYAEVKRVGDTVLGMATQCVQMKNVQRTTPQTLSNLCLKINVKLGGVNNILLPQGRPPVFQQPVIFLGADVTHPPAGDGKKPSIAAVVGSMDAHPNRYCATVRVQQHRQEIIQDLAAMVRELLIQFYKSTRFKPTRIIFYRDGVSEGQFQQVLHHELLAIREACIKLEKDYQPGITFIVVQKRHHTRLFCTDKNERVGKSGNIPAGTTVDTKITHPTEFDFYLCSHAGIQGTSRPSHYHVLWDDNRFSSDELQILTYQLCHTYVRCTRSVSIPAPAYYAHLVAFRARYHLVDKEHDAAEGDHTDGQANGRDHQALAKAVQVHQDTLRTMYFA
Test [3] deals with AGO2 T357M (Homo sapiens, UniProt Q9UKV8 1-859, T357M;S387D;S824A;S828D;S831D;S834A). The method, boiled down:
as §1

For test [4], the target named is AGO2 F182del (Homo sapiens, UniProt Q9UKV8 1-859, S387D;S824A;S828D;S831D;S834A;del182-182). The method, boiled down: as §1
AGO2 F182del, sequence (Q9UKV8 other isoform, or with tags, fused parts or gaps S387D;S824A;S828D;S831D;S834A;del182-182): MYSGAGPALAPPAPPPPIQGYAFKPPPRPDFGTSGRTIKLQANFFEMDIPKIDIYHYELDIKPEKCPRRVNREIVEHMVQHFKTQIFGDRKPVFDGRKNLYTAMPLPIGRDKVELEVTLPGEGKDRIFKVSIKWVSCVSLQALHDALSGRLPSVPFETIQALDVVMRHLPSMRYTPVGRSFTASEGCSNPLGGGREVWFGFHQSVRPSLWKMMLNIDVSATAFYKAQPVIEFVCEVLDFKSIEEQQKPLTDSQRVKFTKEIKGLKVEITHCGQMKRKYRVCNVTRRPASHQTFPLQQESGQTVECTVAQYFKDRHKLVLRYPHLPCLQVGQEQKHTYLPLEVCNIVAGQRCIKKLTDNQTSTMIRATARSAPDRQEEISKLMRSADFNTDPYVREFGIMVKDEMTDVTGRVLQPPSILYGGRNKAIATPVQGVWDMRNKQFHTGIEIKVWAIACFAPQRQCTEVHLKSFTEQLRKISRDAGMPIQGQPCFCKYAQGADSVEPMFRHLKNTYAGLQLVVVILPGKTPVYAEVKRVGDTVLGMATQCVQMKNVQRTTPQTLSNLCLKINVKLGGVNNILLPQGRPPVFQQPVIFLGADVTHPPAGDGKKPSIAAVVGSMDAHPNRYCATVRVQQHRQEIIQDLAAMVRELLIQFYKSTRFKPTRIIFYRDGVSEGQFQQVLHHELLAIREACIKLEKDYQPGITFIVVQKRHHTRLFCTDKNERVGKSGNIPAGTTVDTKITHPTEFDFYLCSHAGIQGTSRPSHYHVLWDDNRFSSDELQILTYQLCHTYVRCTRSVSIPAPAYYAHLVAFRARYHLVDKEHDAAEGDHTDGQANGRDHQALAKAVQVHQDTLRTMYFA

AGO2 L192P, sequence (Q9UKV8 whole entry L192P/S387D/S824A/S828D/S831D/S834A): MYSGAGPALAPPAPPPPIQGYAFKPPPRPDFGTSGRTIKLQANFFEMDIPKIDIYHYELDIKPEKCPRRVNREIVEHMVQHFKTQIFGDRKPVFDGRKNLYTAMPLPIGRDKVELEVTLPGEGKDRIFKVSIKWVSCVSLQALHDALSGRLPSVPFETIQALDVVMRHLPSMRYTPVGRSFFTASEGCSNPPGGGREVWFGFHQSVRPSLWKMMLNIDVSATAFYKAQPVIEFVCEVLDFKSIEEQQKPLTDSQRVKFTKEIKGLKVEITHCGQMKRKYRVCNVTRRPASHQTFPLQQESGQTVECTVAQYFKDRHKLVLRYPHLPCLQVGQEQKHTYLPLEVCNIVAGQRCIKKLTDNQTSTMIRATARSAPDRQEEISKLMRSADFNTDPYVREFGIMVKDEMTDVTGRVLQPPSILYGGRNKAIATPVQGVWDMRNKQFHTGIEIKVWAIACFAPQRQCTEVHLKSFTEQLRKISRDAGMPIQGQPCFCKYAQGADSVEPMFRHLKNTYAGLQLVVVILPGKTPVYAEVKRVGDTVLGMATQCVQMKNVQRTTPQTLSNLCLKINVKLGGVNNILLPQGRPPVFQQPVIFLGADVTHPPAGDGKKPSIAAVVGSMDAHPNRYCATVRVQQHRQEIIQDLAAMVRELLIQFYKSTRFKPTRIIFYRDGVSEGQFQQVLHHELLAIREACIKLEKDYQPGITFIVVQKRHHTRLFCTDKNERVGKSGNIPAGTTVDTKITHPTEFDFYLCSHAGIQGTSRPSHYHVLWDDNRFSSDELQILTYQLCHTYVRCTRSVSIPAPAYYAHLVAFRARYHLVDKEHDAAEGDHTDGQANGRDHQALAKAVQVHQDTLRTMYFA
AGO2 T357M, sequence (Q9UKV8 whole entry T357M/S387D/S824A/S828D/S831D/S834A): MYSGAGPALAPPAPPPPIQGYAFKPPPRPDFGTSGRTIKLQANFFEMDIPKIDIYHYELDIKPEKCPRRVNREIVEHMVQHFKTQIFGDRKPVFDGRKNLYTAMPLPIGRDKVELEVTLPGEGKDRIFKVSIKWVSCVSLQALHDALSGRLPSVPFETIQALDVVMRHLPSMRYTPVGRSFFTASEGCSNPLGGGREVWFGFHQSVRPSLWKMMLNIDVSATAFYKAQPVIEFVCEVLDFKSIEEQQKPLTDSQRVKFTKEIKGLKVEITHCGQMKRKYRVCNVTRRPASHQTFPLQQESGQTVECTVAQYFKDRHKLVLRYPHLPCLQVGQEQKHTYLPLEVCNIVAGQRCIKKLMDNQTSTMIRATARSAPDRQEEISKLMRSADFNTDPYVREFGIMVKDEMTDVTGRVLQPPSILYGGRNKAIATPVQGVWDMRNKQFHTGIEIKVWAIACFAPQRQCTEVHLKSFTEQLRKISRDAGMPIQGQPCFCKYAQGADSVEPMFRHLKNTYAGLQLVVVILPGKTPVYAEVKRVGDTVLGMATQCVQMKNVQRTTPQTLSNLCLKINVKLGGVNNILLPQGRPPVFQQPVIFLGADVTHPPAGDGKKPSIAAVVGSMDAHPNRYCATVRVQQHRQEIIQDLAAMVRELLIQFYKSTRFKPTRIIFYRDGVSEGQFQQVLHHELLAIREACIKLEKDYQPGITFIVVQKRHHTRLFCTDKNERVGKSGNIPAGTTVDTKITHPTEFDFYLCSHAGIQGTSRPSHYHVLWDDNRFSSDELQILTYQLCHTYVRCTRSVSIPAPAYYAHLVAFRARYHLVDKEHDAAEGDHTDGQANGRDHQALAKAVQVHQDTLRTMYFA

B1: GTGCTTTG (ssRNA)
RNA 1: GAGUUCUACAGUCCGACGAUCCCAACGUGCUUUGCACCUGGAAUUCUCGGGUGCCAA
RNA 2: UGGAGUGUGACAAUGGUGUUUG
DNA 1: GATCGTCGGACTGTAGAACTC
DNA 2: TTGGCACCCGAGAATTCCA
modifications: constant regions annealed to DNA blockers; guide miR-122 5' phosphate
For the molecule B1, the binding signal in test [1] was 0.45 fold enrichment over input; in test [2] it was 0.177 fold enrichment over input; in test [3] it was 0.623 fold enrichment over input.

B2: ATACCCCA (ssRNA)
RNA 1: GAGUUCUACAGUCCGACGAUCCCAACAUACCCCACACCUGGAAUUCUCGGGUGCCAA
RNA 2: UGGAGUGUGACAAUGGUGUUUG
DNA 1: GATCGTCGGACTGTAGAACTC
DNA 2: TTGGCACCCGAGAATTCCA
modifications: constant regions annealed to DNA blockers; guide miR-122 5' phosphate
Consider B2, for which the binding signal in test [1] was 0.5 fold enrichment over input; in test [2], 0.177 fold enrichment over input; in test [3] it was 0.552 fold enrichment over input; in test [4] it was 0.199 fold enrichment over input.

B3: GTGTTCCA (ssRNA)
RNA 1: GAGUUCUACAGUCCGACGAUCCCAACGUGUUCCACACCUGGAAUUCUCGGGUGCCAA
RNA 2: UGGAGUGUGACAAUGGUGUUUG
DNA 1: GATCGTCGGACTGTAGAACTC
DNA 2: TTGGCACCCGAGAATTCCA
modifications: constant regions annealed to DNA blockers; guide miR-122 5' phosphate
Turning to B3, the binding signal in test [1] is 0.444 fold enrichment over input; in test [2], 0.197 fold enrichment over input; in test [3] it was 0.556 fold enrichment over input; in test [4] it was 0.125 fold enrichment over input.

B4: GCGCCCTG (ssRNA)
RNA 1: GAGUUCUACAGUCCGACGAUCCCAACGCGCCCUGCACCUGGAAUUCUCGGGUGCCAA
RNA 2: UGGAGUGUGACAAUGGUGUUUG
DNA 1: GATCGTCGGACTGTAGAACTC
DNA 2: TTGGCACCCGAGAATTCCA
modifications: constant regions annealed to DNA blockers; guide miR-122 5' phosphate
For B4, the binding signal in test [1] was 0.424 fold enrichment over input; in test [2], 0.172 fold enrichment over input; in test [3], 0.675 fold enrichment over input.

B5: GCGTTCCG (ssRNA)
RNA 1: GAGUUCUACAGUCCGACGAUCCCAACGCGUUCCGCACCUGGAAUUCUCGGGUGCCAA
RNA 2: UGGAGUGUGACAAUGGUGUUUG
DNA 1: GATCGTCGGACTGTAGAACTC
DNA 2: TTGGCACCCGAGAATTCCA
modifications: constant regions annealed to DNA blockers; guide miR-122 5' phosphate
With B5, the figures for the binding signal in test [1], in test [2] and in test [3] were 0.404 fold enrichment over input, 0.149 fold enrichment over input and 0.583 fold enrichment over input, respectively.

B6: ACACTTTG (ssRNA)
RNA 1: GAGUUCUACAGUCCGACGAUCCCAACACACUUUGCACCUGGAAUUCUCGGGUGCCAA
RNA 2: UGGAGUGUGACAAUGGUGUUUG
DNA 1: GATCGTCGGACTGTAGAACTC
DNA 2: TTGGCACCCGAGAATTCCA
modifications: constant regions annealed to DNA blockers; guide miR-122 5' phosphate
Take B6: the binding signal in test [1] was 0.388 fold enrichment over input; in test [2] it was 0.177 fold enrichment over input; in test [3], 0.494 fold enrichment over input.

B7: ATGCTTTA (ssRNA)
RNA 1: GAGUUCUACAGUCCGACGAUCCCAACAUGCUUUACACCUGGAAUUCUCGGGUGCCAA
RNA 2: UGGAGUGUGACAAUGGUGUUUG
DNA 1: GATCGTCGGACTGTAGAACTC
DNA 2: TTGGCACCCGAGAATTCCA
modifications: constant regions annealed to DNA blockers; guide miR-122 5' phosphate
Take B7: the binding signal in test [1] was 0.487 fold enrichment over input; in test [2] it was 0.175 fold enrichment over input; in test [3], 0.582 fold enrichment over input.

B8: GCGTTCTA (ssRNA)
RNA 1: GAGUUCUACAGUCCGACGAUCCCAACGCGUUCUACACCUGGAAUUCUCGGGUGCCAA
RNA 2: UGGAGUGUGACAAUGGUGUUUG
DNA 1: GATCGTCGGACTGTAGAACTC
DNA 2: TTGGCACCCGAGAATTCCA
modifications: constant regions annealed to DNA blockers; guide miR-122 5' phosphate
Regarding B8, the binding signal in test [1] is 0.449 fold enrichment over input; in test [2], 0.169 fold enrichment over input; in test [3], 0.609 fold enrichment over input.

B9: ACATTCTG (ssRNA)
RNA 1: GAGUUCUACAGUCCGACGAUCCCAACACAUUCUGCACCUGGAAUUCUCGGGUGCCAA
RNA 2: UGGAGUGUGACAAUGGUGUUUG
DNA 1: GATCGTCGGACTGTAGAACTC
DNA 2: TTGGCACCCGAGAATTCCA
modifications: constant regions annealed to DNA blockers; guide miR-122 5' phosphate
As to B9, the binding signal was 0.392 fold enrichment over input in test [1], 0.13 fold enrichment over input in test [2] and 0.531 fold enrichment over input in test [3].

B10: GTACCCTA (ssRNA)
RNA 1: GAGUUCUACAGUCCGACGAUCCCAACGUACCCUACACCUGGAAUUCUCGGGUGCCAA
RNA 2: UGGAGUGUGACAAUGGUGUUUG
DNA 1: GATCGTCGGACTGTAGAACTC
DNA 2: TTGGCACCCGAGAATTCCA
modifications: constant regions annealed to DNA blockers; guide miR-122 5' phosphate
On to B10, for which the binding signal in test [1] is 0.468 fold enrichment over input; in test [2] it was 0.168 fold enrichment over input; in test [3], 0.602 fold enrichment over input.

B11: GCATTTTA (ssRNA)
RNA 1: GAGUUCUACAGUCCGACGAUCCCAACGCAUUUUACACCUGGAAUUCUCGGGUGCCAA
RNA 2: UGGAGUGUGACAAUGGUGUUUG
DNA 1: GATCGTCGGACTGTAGAACTC
DNA 2: TTGGCACCCGAGAATTCCA
modifications: constant regions annealed to DNA blockers; guide miR-122 5' phosphate
As for B11, the binding signal is 0.476 fold enrichment over input in test [1], 0.18 fold enrichment over input in test [2], 0.643 fold enrichment over input in test [3] and 0.123 fold enrichment over input in test [4].
